The list is not random: actives were taken first. Their share in the collection is about 2%.
PKM2 act = activators of human pyruvate kinase M2; P14618; purified PKM2, Kinase-Glo ATP luminescence, activation; response scale: 0% is enzyme alone, no compound; Potency, µM (series often up to 57.5 µM), for the others: at the highest dose activation, usual class: activators; hit rate 0.34% among 260,000; AID 1631; also: potency is read from the fitted curve at half-maximal effect; % is scaled to controls: 0 for no effect and ±100 for the full control effect; nearly all actives have a fitted effect of over 55% in size
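Purified hPK-M2 (>95% pure) converted ADP (0.1 mM final) to ATP with 0.5 mM PEP in 50 mM imidazole pH7.2, KCl, MgCl2, Tween 20, BSA; 1 h at room temperature. ATP detected by Kinase-Glo luminescence.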
ClpP mod = qHTS Assay for Activators of ClpP; AID 651965, 2013; Potency, µM (top dose mostly 57.5 µM), for inactives: at the top dose activity change, negative = active; hit rate 1.9% among 340,000; ATP-dependent Clp protease proteolytic subunit (Bacillus subtilis (strain 168)), P80244; purified B. subtilis ClpP, FRET peptide cleavage, 20 min; active = well fitted falling curve with a large enough effect; inconclusive = small, poorly fitted or top-dose-only effect; inactive = no such curve, though single readings can be large or run the other way; also: potency is read from the fitted curve at half-maximal effect; the source files actives as falling curves though it sought activators and does not explain the sign; nearly all actives have a fitted effect of over 65% in size
Target sequence (P80244 whole entry, looked up): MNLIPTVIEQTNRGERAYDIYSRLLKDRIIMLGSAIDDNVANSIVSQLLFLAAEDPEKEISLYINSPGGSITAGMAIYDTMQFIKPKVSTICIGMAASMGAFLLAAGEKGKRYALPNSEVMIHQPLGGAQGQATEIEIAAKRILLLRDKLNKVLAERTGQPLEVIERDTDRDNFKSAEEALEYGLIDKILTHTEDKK
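FRET quenching reversal measured ClpP activation: 10 microg/mL B. subtilis ClpP at pH 8 with the FRET-FV decapeptide, read at 430 nm after 320 nm excitation. The 20-min minus 0-min signal was scaled between DMSO/no-enzyme wells and ADEP (5.8 microM final).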
NPSR antagonist = antagonists of human neuropeptide S receptor cAMP signaling | Potency, µM (highest dose often 38.3 µM), for the others: top-dose activity change, negative = inhibition, actives largely listed as inhibitors | CHO-NPSR cells, cAMP TR-FRET, antagonist mode | Q6W5P4 | hit rate 1% among 220,000; also: potency is read from the fitted curve at half-maximal effect; % is scaled to controls: 0 for no effect and ±100 for the full control effect; nearly all actives have a fitted effect of over 50% in size
Target sequence (Q6W5P4 whole entry, looked up): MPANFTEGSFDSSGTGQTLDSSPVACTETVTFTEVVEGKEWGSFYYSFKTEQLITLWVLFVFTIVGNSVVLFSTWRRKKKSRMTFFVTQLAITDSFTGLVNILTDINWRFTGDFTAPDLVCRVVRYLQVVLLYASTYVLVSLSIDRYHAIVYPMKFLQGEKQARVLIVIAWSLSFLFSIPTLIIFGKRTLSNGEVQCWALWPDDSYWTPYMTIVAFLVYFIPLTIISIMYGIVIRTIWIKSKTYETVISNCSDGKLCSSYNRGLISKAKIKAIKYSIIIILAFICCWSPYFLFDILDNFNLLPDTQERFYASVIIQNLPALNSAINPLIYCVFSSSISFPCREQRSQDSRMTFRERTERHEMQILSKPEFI
IL-2 act = activators of IL-2; hit rate 0.065% among 360,000; IL-2 activation reporter assay, cell-based qHTS; stimulated with anti-CD3/CD4/CD28 beads; in transgenic mouse T cells; AID 652025; activation, % (series mostly up to about 46 µM); in the data active = activation above about 50%; inconclusive = mostly about 30% to 49%; also: 0% is about no effect
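Unstimulated transgenic mouse T cells preincubated 60 min with compound, then stimulated with anti-CD3/anti-CD4-coated beads plus anti-CD28 for 18 h at 37 degrees C. IL-2 response read as EGFP and DsRed fluorescence by plate cytometry.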
The depositor's hits bear a star; u = inconclusive; x = no result shown; ! = not confirmed by another sample; [ ] = remark or other dose. Unless noted, calls follow the shape of the dose curve; as a rule, active = well fitted curve in the direction sought with a large enough effect; inconclusive = small, poorly fitted or top-dose-only effect, or another doubt; inactive = no such curve, though single readings can be large; an effect the other way counts as inactive or inconclusive.

SMILES	PKM2 act	ClpP mod	NPSR antagonist	IL-2 act
Cc1ccc(-n2c(=O)c3c4c(sc3n(Cc3cc(=O)n5ccccc5n3)c2=O)CCC4)cc1C	7%	28µM*!	-7%	-1
CCc1ccc(CNC(=O)c2cnc(N3CCCCC3)c3ccccc23)cc1	x	32µM*	x	x
CC(=O)CCc1oc2ccc(NC(C)=O)cc2c1-c1ccc(C)o1	10µM*	-1%	-6%[46.1 µM]	2
COC(=O)Cn1c(=NC(=O)c2ccc(OC)cc2)sc2cc(OC)ccc21	9%	25µM*	-11%	0
CCOC(=O)c1nc2ccccc2c(=O)[nH]1	4%	x	-19%	-2
O=C1S/C(=C\c2ccc(N3CCOCC3)o2)C(=O)N1Cc1c(F)cccc1Cl	2.5µM*	1%	u	-4
CC(=O)Nc1sc(N/N=C\c2ccc(O)cc2)nc1-c1cccs1	22µM*	-5%	-11%	0
Cc1cc(/C=C2/NC(=O)NC2=O)c(C)n1-c1ccccn1	-9%	-5%	-21%	-1
Cc1ccc(C)c(N2CN(CCC3=CCCCC3)CNC2=S)c1	-5%	-1%	29%	-1
Cn1c(SCC(=O)NCc2ccco2)nnc1-c1c[nH]c2ccccc12	1%	1%	-9%[46.1 µM]	1
CCCCCn1c(=O)[nH]c2cc(C(=O)NCCN(CC)CC)ccc2c1=O	0%	25µM*	5%[46.1 µM]	-1
CCNC(=O)/C(=C\C=C\c1ccccc1)NC(=O)c1ccc(Br)o1	-2%	3.2µM*	-17%	-1
O=C(N/N=C/c1cc(Br)cs1)c1ccccc1[N+](=O)[O-]	0%	1%	0%	0
Cc1ccc(Nc2nc(N)nc(CSc3nccn3C)n2)c(C)c1	12%	4µM*	0%[46.1 µM]	1
O=C(Nc1cccc2ncccc12)c1ccc([N+](=O)[O-])o1	-1%	x	x	0
CCN(CC(=O)N1CCOCC1)S(=O)(=O)c1cc(Cl)ccc1Cl	-1%	32µM*	x	-2
Nc1c(O)ccc2c1C(=O)c1ccccc1C2=O	-33%	1%	10µM*	0
Cc1ccc(CNC(=O)c2cn(C)c(=O)c3c2c2ccccc2n3C)o1	u	14µM*	-17%[46.1 µM]	-3
O=C(O)CSc1nnc(COc2ccc(Br)cc2)n1-c1ccccc1	-2%	x	x	4
CCOc1ccc(-c2nnn(CC(=O)c3cc(OC)ccc3OC)n2)cc1	-3%	32µM*	-21%[46.1 µM]	0
COc1cc2cc(CCCOC(=O)CCC(=O)O)oc(=O)c2cc1OC	x	u	x	0
Cc1ccc(N=Nc2c(O)[nH]c3ccc(F)cc23)cc1	8%	-1%	-13%	269*
Cc1nc(SCc2ccc(OCCC(C)C)cc2)n[nH]1	-3%	-1%	5%	1
COc1ccc([N+](=O)[O-])cc1Nc1c2ccccc2nc2ccccc12	1%[11.5 µM]	-5%	x	-1
COc1cccc(C2C3=C(CC(C)(C)CC3=O)Nc3n[nH]c(C)c32)c1 (stereo not drawn)	7%	4%	-14%	1
SMILES	PKM2 act	ClpP mod	NPSR antagonist	IL-2 act
CC(C)(C)c1cc(NC(=O)COC(=O)c2nccnc2N)n(-c2ccccc2)n1	0%	22µM*	x	5
O=C(Nc1ccc2c(c1)nc1n2CCN(Cc2ccccc2)C1)NC1CCCCC1	0%	28µM*	-6%[46.1 µM]	0
CN1CCC(=NNc2ncnc3sc4c(c23)CCCC4)CC1	2%	1%	16%	-1
O=c1c2[nH]c3ccccc3c2ncn1Cc1ccccn1	5%	28µM*	6%[46.1 µM]	0
O=C(/C=C/c1ccc(Br)cc1)c1ccc(NC2=NCCCS2)cc1	7%	-3%	u	0
Cc1ccc(-n2c(N)c(S(=O)(=O)c3ccccc3)c3nc4ccccc4nc32)cc1	-9%	x	-35%	-4
COc1ccc(S(=O)(=O)N2CCCCCC2)cc1C(=O)NCc1ccco1	x	x	x	0
COc1cc(OC)c(S(=O)(=O)Nc2ccc(C(=O)N3CCCC3)cc2)cc1NC(C)=O	-9%	x	25%	-3
C#CCn1c(=NC(=O)c2ccc(S(=O)(=O)N3CCc4ccccc4C3)cc2)sc2cc(S(N)(=O)=O)ccc21	-8%	28µM*	-4%	-1
CCCNC1=C(C)C(=O)CC1	-2%	32µM*	-2%[46.1 µM]	0
CCOc1ccc(S(=O)(=O)N2CCN(Cc3ccccc3)CC2)cc1	-1%	15%	x	0
CC1=C(c2ccc(C)c(C)c2)S(=O)(=O)N(Cc2ccc(C(=O)NCc3ccc(C)cc3)cc2)C1=O	x	11µM*	x	x
CN(C)c1ccc(/C=N/NC(=O)c2ccnn2C)cc1	-80%	-3%	15%	3
CCOc1ccc(-c2cc(NC(=O)c3ccccc3)c(C(=O)OC)s2)cc1	x	35µM*	x	x
O=C(Cn1ncc2c3ccccc3n(Cc3ccccc3)c2c1=O)N1CCN(c2ccccn2)CC1	4%	u	x	-1
Cc1oc2c(CN3CCCC3)c(O)ccc2c(=O)c1-c1ccc(Br)cc1	-3%	14µM*	-7%[46.1 µM]	-1
CCOC(=O)[C@]12Cc3c(cc(OC)c(OC)c3OC)[C@H]1N(C1CCCCC1)C(=O)c1cc(OC)ccc12	x	-1%	x	-1
O=C(COc1ccc(F)cc1)Nc1cc(S(=O)(=O)N2CCCCC2)ccc1N1CCCCC1	x	16µM*	x	-5
Cc1ccc(NC(=O)c2cc3c(s2)CCCC3)cc1S(=O)(=O)Nc1ccccc1Cl	-5%	25µM*	-25%	-1
CNC(=O)Cn1ncc2c3ccccc3n(C)c2c1=O	x	4%	x	0
Cc1ccccc1S(=O)(=O)Oc1ccccc1C(=O)Oc1ccccc1	-1%	25µM*	-21%[46.1 µM]	-6
Cc1cc(C)c[n+](CC(=O)c2cc3ccccc3oc2=O)c1	13%	28µM*	-4%[46.1 µM]	1
CCC(=O)Nc1nnc(-c2cccs2)s1	-11%	x	6%	2
COc1cccc(C(=O)NC2CCCN(C3Cc4ccccc4C3)C2)c1OC (stereo not drawn)	x	-2%	x	1
COc1ccc(CCc2ccc3cc(OC)ccc3n2)cc1	x	x	x	0
SMILES	PKM2 act	ClpP mod	NPSR antagonist	IL-2 act
Brc1c(CSc2nncn2-c2ccccc2)nc2ncccn12	-3%	10µM*	-18%[46.1 µM]	-2
C=CCN1C(=O)c2ccccc2Sc2ccc(C(=O)N3CCN(C)CC3)cc21	-3%	-1%	-8%[46.1 µM]	2
COc1ccc(N(Cc2cc3cc(C)ccc3[nH]c2=O)C(C)=O)cc1	0%	-27%	x	1
CC(=O)c1nnn(-c2cccc([N+](=O)[O-])c2)c1C	18%	x	37%	0
CCOC(=O)C1CCCN(c2nc3c(S(=O)(=O)c4ccc(CC)cc4)nnn3c3ccsc23)C1 (stereo not drawn)	x	32µM*	x	x
Cn1ncc([N+](=O)[O-])c1C(=O)Nc1ccc2c(c1)OCCO2	-4%	32µM*	0%[46.1 µM]	1
CCOC(=O)C(NC(C)=O)(Nc1ccc(F)cc1)C(F)(F)F (stereo not drawn)	-1%	20µM*	4%[46.1 µM]	-2

From PubChem BioAssay
